NTMT1 inh: inhibitors of human N-terminal methyltransferase NTMT1 | Q9BV86 | Potency, µM (series often up to 114 µM), for the others: top-dose activity change, negative = inhibition, actives largely listed as inhibitors | NTMT1 MTase-Glo SAH luminescence, purified enzyme | 59,000 compounds, 2.5% hits | AID 1645870;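 also: plate controls were DMSO vehicle for no effect and no enzyme for full effect; nearly all actives have a fitted effect of over 65% in size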
FH mod: Identification of activators of human fumarate hydratase by quantitative high-throughput screening; FH coupled MDH/diaphorase resazurin fluorescence, 15 min; Potency, µM (highest dose often 79.9 µM), for the others: top-dose activity change, negative = inhibition, actives largely listed as inhibitors; 54,000 compounds, 0.22% hits; AID 1347055, 2019; also: % is scaled to controls: 0 for no effect and ±100 for the full control effect; the screen sought activators but most active calls are inhibition curves; nearly all actives have a fitted effect of over 45% in size
GALC G270D up: raises human GALC G270D mutant activity in cells; 145M-Twi-hGALC-G270D cells (Twitcher mouse brain line with human GALC G270D), HMU-beta-Gal fluorescence, 48 h; Potency, µM (highest dose often 57.5 µM), most hits filed as activators; 45,000 compounds, 0.1% hits; AID 1159614; also: 0% is about no effect; nearly all actives have a fitted effect of over 65% in size
Target sequence (P54803 whole entry G286D): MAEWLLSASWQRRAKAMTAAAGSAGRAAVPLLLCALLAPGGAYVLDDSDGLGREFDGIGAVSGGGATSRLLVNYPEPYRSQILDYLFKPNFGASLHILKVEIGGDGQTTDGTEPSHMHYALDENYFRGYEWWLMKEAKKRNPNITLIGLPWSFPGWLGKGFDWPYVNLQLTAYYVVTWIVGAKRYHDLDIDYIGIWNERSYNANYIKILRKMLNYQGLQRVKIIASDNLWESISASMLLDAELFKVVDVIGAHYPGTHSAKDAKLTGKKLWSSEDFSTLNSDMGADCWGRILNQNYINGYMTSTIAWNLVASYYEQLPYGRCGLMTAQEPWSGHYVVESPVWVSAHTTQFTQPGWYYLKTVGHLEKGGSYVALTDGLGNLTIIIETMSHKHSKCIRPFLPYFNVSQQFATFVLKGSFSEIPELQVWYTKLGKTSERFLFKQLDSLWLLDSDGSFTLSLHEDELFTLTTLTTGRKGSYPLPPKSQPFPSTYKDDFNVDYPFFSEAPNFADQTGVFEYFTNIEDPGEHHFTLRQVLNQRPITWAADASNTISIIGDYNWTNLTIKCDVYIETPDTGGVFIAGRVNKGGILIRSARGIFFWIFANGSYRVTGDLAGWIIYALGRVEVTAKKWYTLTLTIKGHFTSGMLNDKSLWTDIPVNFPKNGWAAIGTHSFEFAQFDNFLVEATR
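Mutant human GALC (G270D), stably expressed in a Twitcher mouse brain cell line lacking endogenous GALC, is measured in live-treated cells via 6-hexadecanoylamino-4-methylumbelliferyl-β-galactoside hydrolysis (0.1 mM final, pH 5.2) with fluorescent detection.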
* hit, by the source's call; i = inactive; ? = inconclusive; . = no result given; ! = not confirmed by another sample; [ ] = dose if it differs, or a comment. This is one part of a sample in which hits are shown more often than they occur. Calls follow the shape of the dose curve; as a rule, active = well fitted curve in the direction sought with a large enough effect; inconclusive = small, poorly fitted or top-dose-only effect, or another doubt; inactive = no such curve, though single readings can be large; an effect the other way counts as inactive or inconclusive. Potency is read from the fitted curve at half-maximal effect.

SMILES | NTMT1 inh | FH mod | GALC G270D up
NC(=O)C1CCN(c2nc(-c3ccc(-c4ccccc4)cc3)cs2)CC1 | -9% | . | .
CCOC(=O)N1CCN(C(=O)c2ccc3c(c2)N(Cc2cc(C)ccc2C)C(=O)c2ccccc2S3=O)CC1 (stereo unspecified) | 89µM* | -17% | i
Cc1ccc(S(=O)(=O)Nc2cccnc2C(=O)Nc2nc(-c3ccccc3)cs2)cc1 | 23% | . | .
CCCSc1ccc2nc(NC(=O)OC)[nH]c2c1 | 11%[57.5 µM] | 0%[53.3 µM] | i
Cc1ccc2c(c1)-c1c(cnn1CC(=O)N1CCN(c3cccc(C(F)(F)F)c3)CC1)CO2 | 1% | ? | i
CCC(=O)N1c2ccccc2CC1C(=O)NCCN1CCN(c2ccccc2F)CC1 (stereo unspecified) | 15% | -2% | i
Fc1ccc(-n2ncc3c(NCCCN4CCOCC4)ncnc32)cc1 | 1% | -2% | i
Cc1cc(N)c2cc(NC(=O)Nc3ccc4nc(C)cc(N)c4c3)ccc2n1 | 20µM* | 23%[53.3 µM] | i
C=CC(C)(C)c1[nH]c2ccccc2c1C1=C(O)C(=O)C(c2c[nH]c3c(CC=C(C)C)cccc23)=C(O)C1=O | 40µM* | -6% | .
CCN(CC)C(=S)SSC(=S)N(CC)CC | 3.5µM*! | ? | i
CCN1CCN(c2nc3c(S(=O)(=O)c4ccc(C)cc4)nnn3c3ccsc23)CC1 | 79µM* | 4% | i
COC(=O)CC1OC(C)C2=C(O)c3c(O)cccc3C(=O)C23OC13 (stereo unspecified) | -8%[29.8 µM] | ? | .
CN(CCO)C1CCN(c2ccc(Nc3ncc4c5ccnc(F)c5n(C5CCCC5)c4n3)nc2)CC1 | ? | 0%[53.3 µM] | .
CCc1ccc(CNC(=O)c2ccc(NC(=O)N3CCSc4ncccc43)cc2)cc1 | 5% | -8% | i
CCOCc1nc2c(N)nc3ccccc3c2n1CC(C)(C)O | 5%[57.5 µM] | 1% | .
NS(=O)(=O)Oc1ccc2c3c(c(=O)oc2c1)CCCCC3 | 28µM* | . | .
O=C(O)CC1CCC(c2ccc(NC(=O)c3nnc(Nc4ccc(F)c(F)c4)o3)cc2)CC1 (stereo unspecified) | 7%[57.5 µM] | -4% | .
CC(=O)OC[C@]12[C@H](OC(C)=O)[C@H](OC(=O)c3ccccc3)[C@@H]3[C@@H](OC(C)=O)[C@]1(OC3(C)C)[C@H](C)C[C@H](OC(=O)c1ccccc1)[C@@H]2OC(=O)c1ccccc1 | 8%[12.6 µM] | -6%[20.6 µM] | .
O=S(=O)(NCc1ccccc1)c1ccc(O)c2ncccc12 | 5% | . | .
Cc1ccc(OCCn2c(CCNC(=O)CCc3ccccc3Br)nc3ccccc32)cc1 | 5% | . | .
O=C(Nc1ccc(N2CCN(c3ccc(F)cc3)CC2)c(C(=O)O)c1)c1cccs1 | 89µM* | -12% | i
Cc1ccc(=O)n(CC(=O)NCCc2ccccc2)n1 | 9% | . | .
Cc1nc2cccnc2n1C1CCN(C(=O)Nc2ccccc2)CC1 | -13% | -2% | i
CCC(=O)N1c2ccccc2CC1C(=O)NCCCN1CCN(c2ccc(F)cc2)CC1 (stereo unspecified) | 89µM* | -25% | i
C[C@@H]1C(=O)O[C@H]2CC34[C@H]5C[C@@H](C(C)(C)C)C36[C@@H](OC(=O)[C@@H]6O)OC4(C(=O)O5)[C@]21O (stereo partly specified) | 6%[57.5 µM] | 4% | .
SMILES | NTMT1 inh | FH mod | GALC G270D up
O=C1C(Cc2ccc(O)cc2)N2C(=O)CCN(C(=O)NCc3ccccc3)C2CN1Cc1cccc2ccccc12 (stereo unspecified) | 4%[57.5 µM] | -14% | .
Cn1cc(-c2nc(N[C@@H]3CCCC[C@@H]3N)c(F)c3c2C(=O)NC3)cn1 | 13%[12.6 µM] | . | .
CCCN(CCC)CCCNC(=O)c1cc2c(=O)n(C)c3ccccc3c2s1 | 50µM* | ? | i
O=C(Cc1ccc(Cl)c(Cl)c1)Nc1ccc(S(=O)(=O)Nc2cccc(O)c2)cc1 | -4% | . | .
COc1c/c(=C2\C=c3ccccc3=N2)[nH]/c1=C\c1[nH]c(C)cc1C | ? | 0% | .
Oc1ccc(C2CCN(c3ccnc4ccccc34)CC2)cc1O | 10µM*! | -13%[53.3 µM] | .
CC(=O)O/N=C1\C(=O)N(Cc2cc(Cl)ccc2Cl)c2ccc(Cl)cc21 | -17% | . | .
CC(=O)N1CCN(c2ccc(NC(=O)Cc3cnc(-c4ccnc(F)c4)c(C)c3)nc2)CC1 | 17% | . | .
COc1cc(C=O)ccc1O | -21%[57.5 µM] | -9%[53.3 µM] | i
CCC(Cc1ccccc1)NC(=O)Cn1nc(C)n2c(cc3occc32)c1=O (stereo unspecified) | 89µM* | -2% | i
COc1ccc(OC)c(CNC(=O)Nc2cn(CC(C)C)c(=O)c3ccccc23)c1 | -1% | 32µM*[activator] | i
CC/C(=C(/c1ccc(O)cc1)c1ccc(OCCNC)cc1)c1ccccc1 | 11µM* | . | .
N[C@@H](Cc1ccc(O[S+](=O)([O-])c2cccc3cnccc23)cc1)C(=O)N1CCN(c2ccccc2)CC1 | 0%[57.5 µM] | . | .

Screening data: PubChem BioAssay, National Center for Advancing Translational Sciences (NCATS)
